57 compounds from PubChem BioAssay AID2524 (Sanford-Burnham Center for Chemical Genomics, 2010) can be followed below.

About 540 (0.16%) of roughly 330,000 compounds were called active. The sample holds actives, similar compounds and a random draw of the others, so the mix is not that of the screen.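 The calls were made as follows: active = activation factor of the enzyme at least 2-fold when tested at 20 µM; inactive = the rest.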

Sequence of Intestinal-type alkaline phosphatase (Homo sapiens) (P09923 whole entry, looked up): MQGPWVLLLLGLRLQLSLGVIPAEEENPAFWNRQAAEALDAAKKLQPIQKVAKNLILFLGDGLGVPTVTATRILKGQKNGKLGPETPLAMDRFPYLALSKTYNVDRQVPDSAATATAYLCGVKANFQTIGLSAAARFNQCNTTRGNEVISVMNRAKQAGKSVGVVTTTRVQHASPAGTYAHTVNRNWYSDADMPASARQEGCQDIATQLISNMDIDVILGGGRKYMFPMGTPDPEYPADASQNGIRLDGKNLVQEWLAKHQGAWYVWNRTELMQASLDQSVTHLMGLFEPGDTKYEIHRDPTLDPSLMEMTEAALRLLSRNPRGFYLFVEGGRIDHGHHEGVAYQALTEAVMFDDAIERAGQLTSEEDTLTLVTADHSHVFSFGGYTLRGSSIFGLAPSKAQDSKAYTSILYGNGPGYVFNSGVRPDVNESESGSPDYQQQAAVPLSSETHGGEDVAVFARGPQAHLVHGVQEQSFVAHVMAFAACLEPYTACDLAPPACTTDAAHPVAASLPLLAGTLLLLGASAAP

The test concerns the target Intestinal-type alkaline phosphatase (Homo sapiens) (UniProt P09923). Nature of the test: enzymatic activation of intestinal alkaline phosphatase – biochemical, luminescence, uHTS, primary screen (AID 2524). Particulars: purified human IAP, CDP-Star luminescence, 30 min; at 10 µM; hits give high values; 1 = vehicle-only enzyme, 0 = enzyme-free background.
As to `CCCCN1C(=O)CC(N2CCOCC2)C1=O` (configuration not stated), the activation factor was 1.04 (inactive).
Turning to `Cc1ccc(O)c(-c2cc(C(=O)NCc3ccccc3)[nH]n2)c1`, the activation factor was 2.06 (active).
For `CCc1ccc(S(=O)(=O)Nc2ccc(C)c(NS(C)(=O)=O)c2)cc1`, the activation factor was 0.919 (inactive).
Consider `Cc1cc(C)c(C#N)c(SCC(=O)N(CC(C)C)C2CCS(=O)(=O)C2)n1` (configuration not stated), for which the activation factor was 0.97 (inactive).
In the case of `CN(CCc1ccccn1)C(=O)CCC1CCCN(Cc2ccccc2OC(F)F)C1` (configuration not stated), the activation factor is 1.17 (inactive).
Regarding `Cc1ccc(S(=O)(=O)N2[C@@H](c3cccc(Cl)c3)C(C(=O)O)=CC[C@H]2c2ccc(Cl)c(Cl)c2)cc1`, the activation factor was 1.09 (inactive).
As to `CCOc1ccc(C(=O)COC(=O)c2ccc(-n3cnnn3)cc2)cc1`, the activation factor is 1.05 (inactive).
For the compound `O=C(NCc1ccccn1)Nc1ccc(Cl)cc1`, the activation factor was 1.08 (inactive).
Then `Cc1ccc(C(=O)COC(=O)CCCC(=O)NC2CCCCC2)cc1[N+](=O)[O-]`, with 0.908 (inactive).
Regarding `Cc1cccc(CN2CCC(CNC(=O)Nc3ccc(F)c(Cl)c3)CC2)c1`, the activation factor was 1.31 (inactive).
`Cc1ccc(C)c(CN2CCC(CNC(=O)Nc3ccc(C)c(F)c3)CC2)c1`: the activation factor was 1.49 (inactive).
As for `FC(F)(F)c1ccc(-n2cn[nH]c2=S)cc1`, the activation factor is 1.1 (inactive).
Regarding `O=C(NC(=S)Nc1ccccc1C(=O)O)c1ccc(-c2ccc(Br)cc2)o1`, the activation factor was 0.945 (inactive).
With `CC(C)CN(CC(C)C)CC(O)CN(c1ccccc1)S(=O)(=O)c1ccccc1[N+](=O)[O-]` (configuration not stated), the activation factor was 0.882 (inactive).
Then `CC(C)COC(=O)C1C2C=CC3(CN(C(C)c4ccc(Br)cc4)C(=O)C13)O2` (configuration not stated), with 0.726 (inactive); and `O=C(NCC(=O)N1CCC2(CC1)NCCc1[nH]cnc12)c1ccc(Br)cc1`, with 1.11 (inactive); and `NC(=O)COc1ccc(NC(=O)c2ccccc2-c2ccccc2)cc1`, with 2.12 (active).
As to `CN(C)C(=O)c1nc2ccc(Cl)cn2c1CNCc1cccc(OC(F)(F)F)c1`, the activation factor is 0.976 (inactive).
Turning to `Cc1ccc(NC(=O)CCN2C(=O)c3ccccc3C2=O)cc1C`, the activation factor is 0.917 (inactive).
With `CC(=O)NCCc1ccc(S(=O)(=O)Nc2ccc(C)c(S(=O)(=O)N3CCOCC3)c2)cc1`, the activation factor was 0.976 (inactive).
As for `CCCCOC(=O)Nc1sc2nc(C)cc(C)c2c1-n1cccc1`, the activation factor is 2.01 (active).
Consider `O=C(Nc1ccccc1C(F)(F)F)N1CCCC1c1cccnc1` (configuration not stated), for which the activation factor was 0.942 (inactive).
`O=C(COC(=O)/C=C/c1nc2ccccc2s1)Nc1ccccc1Oc1ccccc1`: the activation factor was 0.94 (inactive).
Regarding `CCCCCCCCc1c(O)nc(-n2[nH]c(C)c(CCO)c2=O)[nH]c1=O`, the activation factor was 2.2 (active).
Then `CC(C)c1ccc(NC2CCCN(C(=O)c3ccncc3)C2)cc1` (configuration not stated), with 0.926 (inactive).
Then `C#CCOCCOCCOCCNc1nc(N2CCN(C(=O)CCCCCCCCCCNC(=O)Cn3cc(CCCCCN)nn3)CC2)nc(N2CCN(C(=O)CCCCCCCCCCNC(=O)[C@H](CO)n3cc(CCCSC)nn3)CC2)n1`, with 0.934 (inactive); and `CN=C(Nc1cccc(S(=O)(=O)N2CCOCC2)c1)c1ccccc1`, with 0.956 (inactive); and `COc1ccccc1C(=O)NCC(=O)NCCSc1ccc(Br)cc1`, with 1.02 (inactive).
On to `CN1CCc2c(sc3c2c(NCc2ccco2)nc2nnnn23)C1`, for which the activation factor is 1.04 (inactive).
As for `CSCCNC(=O)c1ccc2nc(Cc3ccccc3F)oc2c1`, the activation factor was 1.11 (inactive).
With `CC(C)Oc1ccc(CCC(=O)NNC(=S)NCc2ccccc2)cc1`, the activation factor was 2.01 (active).
As for `CN(C)C(=O)c1cccn(Cc2cccc(C(F)(F)F)c2)c1=O`, the figure is 1.24 (inactive); as for `Cc1ccccc1NC(=O)Cn1cc(C(=O)C2CC2)c2ccccc21`, 1.02 (inactive).
Turning to `O=C(c1ccc(Br)o1)N(c1ccccn1)C1CCCCC1`, the activation factor is 1.04 (inactive).
For `O=S(=O)(CCc1nc2ccccc2o1)c1ccc(Cl)cc1`, the activation factor was 0.959 (inactive).
For the compound `Cc1cc(C)cc(N(CC(=O)Nc2c(C)n(C)n(-c3ccccc3)c2=O)S(C)(=O)=O)c1`, the activation factor was 0.988 (inactive).
As for `COc1ccc(C(=O)NNS(=O)(=O)c2ccc(C)cc2)cc1`, the figure is 0.935 (inactive).
Take `CCN=c1sc(C(=O)Nc2ccccc2)c(C)n1CC`: the activation factor is 1.04 (inactive).
Take `CN1CCN(Cc2c(C(=O)N3CCc4ccccc4C3)nc3ccc(Cl)cn23)CC1`: the activation factor was 1.33 (inactive).
Consider `CN(C)NC(=O)c1csnc1-c1c(Cl)cccc1Cl`, for which the activation factor was 1.14 (inactive).
As for `COC(=O)Nc1sc2nc(C)cc(C)c2c1-n1cccc1`, the figure is 0.984 (inactive); as for `Cc1cc(C(=O)NC2CC(C)(C)Cc3c2cnn3-c2ccccc2)n[nH]1` (configuration not stated), 2.15 (active); as for `CC1CC(C)(C)n2c(O)c(N=NC(N)=S)c3cccc1c32` (configuration not stated), 0.927 (inactive).
As to `CCC(C(=O)Nc1ccc(C(C)C)cc1)c1ccccc1` (configuration not stated), the activation factor was 2.92 (active).
With `Oc1ccc2nc(Cc3ccccc3)[nH]c2c1`, the activation factor was 0.985 (inactive).
As to `COc1ccc(C(=O)NC2CC(C)(C)Cc3c2cnn3-c2ccccc2C)o1` (configuration not stated), the activation factor was 1.38 (inactive).
Turning to `COc1ccc(N2C(=O)NC(NS(=O)(=O)c3ccc(Cl)cc3)(C(F)(F)F)C2=O)cc1` (configuration not stated), the activation factor is 0.861 (inactive).
For `COc1cc(/C=N/NC(=O)c2cc(-c3ccccc3C)nc3ccccc23)cc(OC)c1O`, the activation factor was 0.992 (inactive).
For the compound `CCC(C(=O)OCC(=O)Nc1ccc(C(=O)Nc2ccc(OC)cc2)cc1)c1ccccc1` (configuration not stated), the activation factor was 1.08 (inactive).
As to `COc1cc(NC(=O)NCC2CCN(Cc3ccc(C)cc3)CC2)cc(OC)c1OC`, the activation factor was 2.12 (active).
Take `Cn1nnnc1SCC(=O)Nc1ccccc1C(=O)NC1CC1`: the activation factor was 0.94 (inactive).
As for `O=C1COc2ccc(C(=O)CSc3ccc(Br)cc3)cc2N1`, the figure is 1.06 (inactive); as for `CN(C)C(=O)c1ccc(NC(=O)c2ccccc2-c2ccccc2)cc1`, 1.16 (inactive); as for `CN1CCN(CC(O)COCc2ccc3c(c2)OCO3)CC1` (configuration not stated), 0.998 (inactive).
In the case of `CC(C)CCn1c(=O)c2c(nc3n2CCCN3Cc2ccccc2)n(C)c1=O`, the activation factor is 0.846 (inactive).
For `OC(c1nc2ccc(F)cc2[nH]1)C(O)c1nc2ccc(F)cc2[nH]1` (configuration not stated), the activation factor is 3.62 (active).
As for `CC(C)(C)OC(=O)NCCCCCNC(=O)c1nc[nH]c1C(=O)NCc1ccccc1`, the figure is 1.26 (inactive).
